Screening results (PubChem)
Only a selection was taken, and hits are over-represented in it overall.
Tg IFNy HTS – T. gondii growth inhibition under IFN-gamma. Toxoplasma gondii growth in IFN-gamma-treated host cells; active compounds read low. activity change, negative = inhibition, % (concentration not given with the values). 3.8% of 69,000 active; in the data active = activity change below about -70%, passing the limit was not always enough;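 note: host cells are HeLa cells infected with Toxoplasma gondii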
* hit, by the source's call; ! = repeats disagree.

Screening CCCC(=O)Nc1ccc2c(c1)C(=O)N(C)C[C@@H](OC)[C@H](C)CN(Cc1cc(-c3ccccc3)on1)[C@H](C)CO2 returned Tg IFNy HTS -80.7*.
`NC(=O)C1CCCc2c1[nH]c1ccc(Cl)cc21` (centres undefined) gave Tg IFNy HTS -8.3.
Screening Cc1oc2c(c1C(=O)N1CCNC(=O)C1Cc1ccc(-c3cccnc3)cc1)CCCC2 (centres undefined) returned Tg IFNy HTS -15.7.
For CC(C)Nc1ncc(-c2cccs2)c(-c2cccnc2)n1 the results were Tg IFNy HTS -4.0.
`O=C(c1ccn[nH]1)N1CCC2(CC(=O)N(c3ccccc3)C2)C1` (centres undefined) gave Tg IFNy HTS -10.7.
`OC1=C(O)c2nc3cc(C(F)(F)F)ccc3nc21` gave Tg IFNy HTS 27.4.
`C[C@@H]1COC(Nc2ccc3ncnc(Nc4ccc(OCc5nccs5)c(Cl)c4)c3c2)=N1` gave Tg IFNy HTS -73.0*.
Cc1nc(CN2C(=O)CCC3C2CCN3c2ncccn2)cs1 (centres undefined) was read as Tg IFNy HTS 3.3.
`C[C@H](CO)N1C[C@H](C)[C@@H](CN(C)CC2CCCCC2)OCc2cnnn2CCCC1=O` gave Tg IFNy HTS 91.1.
`CCOc1ccc(-c2nc3c(s2)CN(S(=O)(=O)c2ccc(F)cc2)CC3)cc1` gave Tg IFNy HTS 43.2.
Screening O=S(=O)(c1ccc(F)cc1F)N1CCc2nc(-c3ccccc3)sc2C1 returned Tg IFNy HTS 37.2.
For OC(CNC1Cc2ccccc2C1)COc1ccc(F)cc1 (centres undefined) the results were Tg IFNy HTS -39.7.
For CCOC(=O)c1cc(C)nc2c1c(=O)n(Cc1nc(-c3ccc(C)cc3)oc1C)c(=O)n2C the results were Tg IFNy HTS 8.0.
COc1ccccc1N1CCN(CCCCNS(=O)(=O)c2ccc(C)cc2)CC1 was read as Tg IFNy HTS 24.2.
`C[C@H](CO)N1C[C@H](C)[C@H](CN(C)CC2CCCCC2)OCc2cnnn2CCCC1=O` gave Tg IFNy HTS 181.4.
Screening Cc1oc(-c2ccc(C(=O)NCCc3ccco3)cc2)nc1CN1CCN(c2ccccc2)CC1 returned Tg IFNy HTS 17.0.
Screening C#CCOC(=O)Nc1ccccc1OC returned Tg IFNy HTS -52.9.
CC(C)NC(=O)N1CCc2onc(C(=O)Nc3cccnc3)c2C1 was read as Tg IFNy HTS 85.1.
Screening Cc1ccc(C(=O)Nc2nccnc2C(=O)N2CCC(N3CCCCC3)CC2)cc1 returned Tg IFNy HTS -4.5.
CC(Nc1ccc(-c2nccn2C)nn1)c1ccccc1 (centres undefined) was read as Tg IFNy HTS 204.8.
Screening COCCn1cc(-c2nc(C(=O)C3CC3)c3ccccn23)nc1C returned Tg IFNy HTS 6.5.
`CC(=O)N1C(=O)C2(N=C(N)NC(Nc3cccc(C(F)(F)F)c3)=N2)c2ccccc21` (centres undefined) gave Tg IFNy HTS 11.6.
CC(=O)N1CCCC(OCC2=CCCN(Cc3cc(C)on3)C2)C1 (centres undefined) was read as Tg IFNy HTS -47.5.
Screening COC(=O)c1c(C)nc2n(Cc3ccccc3)c3ccccc3n12 returned Tg IFNy HTS -84.3*.
`COCCNC(=O)[C@@]12COC[C@@H]1CN(Cc1cnn(C)c1)C2` gave Tg IFNy HTS 10.0.
Screening O=C(NCC1CC1)[C@@H]1CCS(=O)(=O)[C@H]2CN(c3ncc(F)cn3)C[C@@H]12 returned Tg IFNy HTS 21.4.
Screening CN(CC(=O)Nc1cccc(-c2nc3ccccc3s2)c1)C1CCS(=O)(=O)C1 (centres undefined) returned Tg IFNy HTS 176.7.
For CCCNc1c(C(=O)OC)c(=O)[nH]c2c(Cl)cccc12 the results were Tg IFNy HTS -13.3.
`O=C(NC1CCN(c2cnccn2)CC1)c1ccccc1C1CCNC1` (centres undefined) gave Tg IFNy HTS 3.0.
Screening O=C(CCN1C(=O)NC2(CCCC2)C1=O)Nc1cccc(-c2cccc(F)c2)c1 returned Tg IFNy HTS 16.8.
`CCN1CCC2(CN(CC(C)C)CC23CCN(C(=O)c2ccc4[nH]ccc4c2)CC3)C1=O` (centres undefined) gave Tg IFNy HTS -1.5.
`CN1C[C@@H]2CN(C(=O)C3CCOC3)C[C@H]2C1=O` (some centres undefined) gave Tg IFNy HTS -29.7.
`COc1ccc(S(=O)(=O)N(C)C[C@H]2Oc3c(NC(=O)c4nc5ccccc5s4)cccc3C(=O)N([C@@H](C)CO)C[C@H]2C)cc1` gave Tg IFNy HTS -82.4*.
`COc1ccc(OC)c(S(=O)(=O)NCc2nc(-c3ccc(C)cc3)oc2C)c1` gave Tg IFNy HTS -86.8*.
Screening Cc1nccn1CCC(=O)NC(Cc1ccccc1)c1ccc2c(c1)OCCO2 (centres undefined) returned Tg IFNy HTS 43.8.
`COc1ccc(-c2cc(N)n(C)n2)cc1` gave Tg IFNy HTS 110.5.
CC(Nc1nc(CCN)nc2ccccc12)c1ccccc1-n1cccn1 (centres undefined) was read as Tg IFNy HTS 19.7.
For NC(=O)c1cnc2n1CCN(C(=O)c1cccc(Cn3cccn3)c1)C2 the results were Tg IFNy HTS -29.4.
For CCN(CC)Cc1cc(CN2CCC(O)(c3cccnc3F)CC2)ccc1OC the results were Tg IFNy HTS 0.3.
Screening C=CCOCC1CN(C(=O)CC2C=CCC2)Cc2nnn(C)c21 (centres undefined) returned Tg IFNy HTS 1.0.
Screening CC(c1ccccc1)n1c(SCC(=O)c2csc3ccccc23)n[nH]c1=O (centres undefined) returned Tg IFNy HTS -79.2*.
For CCCCOc1ccc(-c2cc3c(=O)n(Cc4nc(-c5ccccc5OC)oc4C)ccn3n2)cc1 the results were Tg IFNy HTS 54.4.
O=C(CSc1nc2ccccc2[nH]1)Nc1nc(-c2ccc(F)cc2)cs1 was read as Tg IFNy HTS 14.8.
Screening COc1ccccc1-c1ccc2c(c1)[C@H]1[C@H](CCN1S(=O)(=O)c1ccc(C)cc1)[C@@H](CO)N2 returned Tg IFNy HTS -63.3.
Screening COc1ccc2c3c(n(C)c2c1)[C@@H](CO)N(C(=O)Nc1ccc(F)cc1)CC31CCN(Cc2ccccn2)CC1 returned Tg IFNy HTS -37.3.
CNC(=O)[C@@]12CCC3(CCN(C(=O)COC)CC3)[C@H]1CN(S(C)(=O)=O)C2 was read as Tg IFNy HTS -1.1.
`O=C(CN1C(=O)c2ccccc2S1(=O)=O)Nc1ccc2ccccc2c1` gave Tg IFNy HTS -19.0.
CN(C)CCOc1ccc(-c2nc(-c3ccc4c(c3)CC/C4=N\O)c(-c3ccncc3)[nH]2)cc1 was read as Tg IFNy HTS -79.3*.
`CCSc1nc(CC(=O)NCCc2c[nH]c3ccccc23)cs1` gave Tg IFNy HTS 26.8.
CN1CC[C@]2(CN(Cc3nccn3C)C[C@H]2c2ccccc2)C1=O was read as Tg IFNy HTS -26.9.
Screening O=C(CC1N=C2c3ccccc3N=C(SCc3ccccc3Cl)N2C1=O)NCc1ccc(F)cc1 (centres undefined) returned Tg IFNy HTS -10.3.
